# Sampled rows, rich in hits. Any-hit rate of the full collection: about 12%.
# HP1b chromo inh: HTS for Inhibitors of HP1-beta Chromodomain Interactions with Methylated Histone Tails; Chromobox protein homolog 1 (Homo sapiens), P83916; AlphaScreen HP1-beta / biotin-H3K9me3 peptide binding; Potency, µM (highest dose often 114 µM), for inactives: at the top dose activity change, negative = inhibition, most hits filed as inhibitors; 390,000 tested, 0.56% active; also: potency is read from the fitted curve at half-maximal effect; nearly all actives have a fitted effect of over 70% in size
#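 HP1-beta protein (50 nM final) preincubated 30 min at room temperature with biotinylated H3(1-18)K9me3 peptide (50 nM) in PBS pH 7.4, 0.01% Tween-20, then compound added for 30 min. AlphaScreen streptavidin donor/nickel chelate acceptor beads (10 ug/mL final), 30 min dark, luminescence read.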
# BAZ2B inh: qHTS Assay for Inhibitors of BAZ2B. Bromodomain adjacent to zinc finger domain protein 2B (Homo sapiens), Q9UIF8. AlphaScreen BAZ2B-H3K14Ac peptide displacement. Potency, µM (top dose mostly 114 µM), for inactives: top-dose activity change, negative = inhibition, actives largely listed as inhibitors. 360,000 tested, 4.4% active. AID 504333, 2011; also: potency is read from the fitted curve at half-maximal effect; % is scaled to controls: 0 for no effect and ±100 for the full control effect; nearly all actives have a fitted effect of over 60% in size
#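 Multi-concentration screen (max 110 uM) measuring displacement of acetylated histone H3 peptide from BAZ2B by AlphaScreen, using 50 nM protein, 50 nM peptide and 10 ug/mL streptavidin donor plus Ni-chelate acceptor beads.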
# JMJD2A Tudor inh: qHTS Assay for Inhibitors of JMJD2A-Tudor Domain | Lysine-specific demethylase 4A (Homo sapiens), O75164 | AlphaScreen JMJD2A-Tudor / H3K4me3 peptide binding | Potency, µM (doses to about 114 µM), for inactives: at the top dose activity change, negative = inhibition, most hits filed as inhibitors | 390,000 tested, 4.4% active; also: potency is read from the fitted curve at half-maximal effect; % is scaled to controls: 0 for no effect and ±100 for the full control effect; nearly all actives have a fitted effect of over 50% in size
# PLK1 PBD inh: qHTS for Inhibitors of PLK1-PDB (polo-like kinase 1 - polo-box domain): Primary Screen. Serine/threonine-protein kinase PLK1 (Homo sapiens), P53350. Plk1 PBD binding of FITC phosphopeptide, fluorescence polarization. Potency, µM, without a hit: max response, negative = inhibition, usual class: inhibitors. 360,000 tested, 2.8% active. AID 720504, 2013; also: potency is read from the fitted curve at half-maximal effect; series mostly up to about 57 µM; % is scaled to controls: 0 for no effect and ±100 for the full control effect; nearly all actives have a fitted effect of over 65% in size
# G9a inh: qHTS Assay for Inhibitors of Histone Lysine Methyltransferase G9a; 350,000 tested, 8.8% active; Histone-lysine N-methyltransferase EHMT2 (Homo sapiens), Q96KQ7; Potency, µM (doses to about 102 µM), for inactives: at the highest dose activity, negative = inhibition, usual class: inhibitors; G9a H3K9 monomethylation, AlphaScreen, 2 h; AID 504332, 2011; also: potency is read from the fitted curve at half-maximal effect; % is scaled to controls: 0 for no effect and ±100 for the full control effect; nearly all actives have a fitted effect of over 75% in size
#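 AlphaScreen read-out: biotin-H3K9 peptide (500 nM) methylation by 20 nM enzyme with 20 uM SAM, 2 h at room temperature after 15 min compound preincubation; anti-monomethyl H3K9 antibody plus donor/acceptor beads, 10 min dark.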
# PI5P4Ka inh: qHTS for Inhibitors of phosphatidylinositol 5-phosphate 4-kinase (PI5P4K) | PI5P4Kalpha enzyme, ADP-Glo luminescence, 60 min; active compounds read low | max response, % | 330,000 tested, 1.2% active | AID 652105, 2013; active = max response of -50% or lower; inconclusive = between -30% and -50%; inactive = -30% or higher; also: value at the top dose of about 77 µM; % is scaled to controls: 0 for no effect and ±100 for the full control effect
#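 Compounds were pin-transferred onto PI5P4Kalpha and substrate in HEPES pH 7.4 buffer with EGTA, CHAPS and 5% DMSO. ATP (5 microM final) started the reaction, which ran 60 minutes at room temperature before ADP-Glo detection.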
# Starred values were filed as active, the others as inactive; ? = inconclusive; . = no result given; [ ] = another dose, or the depositor's remark. Unless noted, calls follow the shape of the dose curve; as a rule, active = well fitted curve in the direction sought with a large enough effect; inconclusive = small, poorly fitted or top-dose-only effect, or another doubt; inactive = no such curve, though single readings can be large; an effect the other way counts as inactive or inconclusive.
SMILES,HP1b chromo inh,BAZ2B inh,JMJD2A Tudor inh,PLK1 PBD inh,G9a inh,PI5P4Ka inh
COc1cc(C=c2c3ccccc3n3c2cc(-c2ccccc2)[n+]3C)cc(OC)c1OC,?,.,32µM*,4.7µM*,.,-18
COc1cc(NC(=O)CCS(=O)(=O)c2ccc3c(c2)CC(=O)N3C)cc(OC)c1OC,21%,0%,5%,.,-5%[59 µM],.
CC1CCCN(C(=O)COC(=O)c2cccc(NS(=O)(=O)c3ccccc3)c2)C1 (centres undefined),17%,8%,1%,-3%,-2%,-4
Cc1ccc(CN2CCSc3ccc(C(=O)N4CCOCC4)cc32)cc1,23%,?,-28%,-5%,?,1
O=C1CC(c2ccco2)Sc2nc3ccccc3n21 (centres undefined),19%,-32%,79µM*,-6%,45µM*,?
O=c1[nH][nH]c(=O)c2c(NS(=O)(=O)c3ccccc3)cccc12,-18%,-2%,45µM*,?,-6%[59 µM],-2
CC(C)c1ccc(/C=N/NC(=O)c2cccc(S(=O)(=O)N3CCOCC3)c2)cc1,9%,.,-13%,-3%,11%,3
Cc1cc(OCCN2CCCC2)ccc1[N+](=O)[O-],-12%,?,3.2µM*,-5%,7.9µM*,-7
CCOC(=O)Cc1csc(NC(=O)Nc2ccc(OC(F)(F)F)cc2)n1,7%,3%,-6%,-3%,.,-8
Cc1ccc(-c2nc3ncccc3o2)cc1NC(=O)c1ccc(-c2cccc(Cl)c2C)o1,17%,3%,-14%,.,1%[59 µM],.
Cc1ccc(C)c(OCc2cc(C(=O)N3CCOCC3)no2)c1,-20%,-2%,?,-11%,27%,-3
COCCSc1ccccc1C(=O)Nc1cccnc1,23%,-3%,1%,-5%,1.6µM*,-8
Fc1ccc(/C=N/n2c(-c3cccs3)n[nH]c2=S)cc1,-25%,-35%,32µM*,?,1.1µM*,.
COc1cc(NC(=O)c2cccs2)c(OC)cc1NC(=O)CCC(=O)Nc1cccc2ncccc12,41%,-1%,-11%,2%,4%,4
CCOC(=O)c1c(-c2cccs2)csc1NC(=O)CC(C)C,153%,36%,77%,-6%,19%[12.7 µM],14
Cc1nc2ccc(NC(=O)c3ccccc3)cc2c(=O)n1Cc1ccc(F)cc1,.,.,.,4%,.,-1
CC(=O)c1ccc(OCC(O)CN2CCN(c3ccccn3)CC2)cc1 (centres undefined),89%,-36%,?,-8%,56µM*,3
COC(=O)c1c(-c2ccc(S(C)(=O)=O)cc2)sc2cc(OC)ccc12,43%,.,?,?,.,-3
COc1ccc(C(=O)NNC(=S)NC(=O)c2ccc(F)cc2)cc1Br,?,.,-30%,-13%,.,-3
COc1ccc(C)cc1NC(=O)c1cnc2n(c1=O)CCS2,1%,2%,-3%,-27%,-13%[59 µM],.
CC(C)c1ccc(C(=O)NNC(=O)c2n[nH]c(=O)c3ccccc23)cc1,27%,8%,-15%,-5%,5µM*,-20
CCOc1ccccc1N1CC(C(=O)Nc2cc(Cl)ccc2C)CC1=O (centres undefined),50%,-8%,-6%,-6%,10%,5
COc1ccc(-c2c3c(=O)n(C)c(=O)n(C)c3cn2Cc2ccccn2)cc1,40%,50µM*,-36%,-23%,?,.
CNS(=O)(=O)c1ccc(CNC[C@H]2O[C@@H](n3cnc(C(N)=O)n3)[C@H](O)[C@@H]2O)cc1,18%,.,-8%,-12%,.,9
COc1ccc(CC(=O)Nc2nc(-c3cc(OC)ccc3OC)cs2)cc1,12%,-37%,-19%[57.1 µM],-7%,?,8
SMILES,HP1b chromo inh,BAZ2B inh,JMJD2A Tudor inh,PLK1 PBD inh,G9a inh,PI5P4Ka inh
COc1ccc(-c2nc(CSCC(=O)N3CCN(c4cccc(C)c4)C(C)C3)c(C)o2)cc1OC (centres undefined),-24%,45µM*,56µM*,-7%,45µM*,0
COc1ccc(-c2nc3sc(CCNC(=O)Cc4ccccc4)c(C)n3n2)cc1,31%,0%,-24%,.,3.5µM*,.
COc1ccc(CCN(C)CCC(=O)Nc2cccc(C)c2)cc1OC,22%,-8%,-19%,-13%,?,-3
N#Cc1c(-c2ccccc2)nc2n1CCS2,19%,-8%,-24%,-22%,7%,6
COc1cccc(CN2CCC(N(CCc3ccccc3)Cc3ccccc3)CC2)c1OC,?,50µM*,0.89µM*,-9%,8.9µM*,1
C=CCn1c(SCC(=O)NCCCC)nc2scc(-c3ccco3)c2c1=O,?,?,56µM*,?,-22%[59 µM],-57*
Cc1ccccc1NC(=O)CSc1ccsc1[N+](=O)[O-],?,40µM*,25µM*,?,?,-90*
CCOc1cc(C(=S)N2CCOCC2)ccc1OS(=O)(=O)c1ccccc1[N+](=O)[O-],8%,?,-32%,-9%,10µM*,-1
COC(=O)C1=C[C@@H](C(=O)OC)C2C3=C(C(=O)[C@]2(CC(C)C)NC(=O)c2ccccc2)[C@H](C)n2c(=O)n(C)c(=O)n2[C@@H]3C1 (some centres undefined),16%,.,-10%,.,.,.
O=C1C(=C(O)c2ccccc2)C(=O)c2ccccc21,-1%,-5%,89µM*,-10%,?,.
CCS(=O)(=O)Nc1ccc(Cc2ccc(NS(=O)(=O)CC)cc2)cc1,19%,7%,-7%,-14%,50µM*,.
CCOc1ccc(NC(=O)N2CC=C(c3c[nH]c4ccccc34)CC2)cc1,1%,?,?,.,-39%[59 µM],.
CC(=O)N1CCN(c2ccc(NCc3ccc(C)cc3)cc2)CC1,-24%,45µM*,?,-9%,13µM*,.
O=C(C1CC1)N1CCc2cc(Br)cc(S(=O)(=O)N3CCN(c4cccc(C(F)(F)F)c4)CC3)c21,-3%,-3%,-22%,.,?,.
COc1ccc(C2C3=C(CCCC3=O)Nc3ccc4ncccc4c32)cc1OC (centres undefined),11%,-22%,-11%,-3%,50µM*,-7
COc1ccc(OC)c(-c2noc(N3CCN(c4cccc(C(F)(F)F)c4)CC3)n2)c1,23%,1%,-5%,.,5%[59 µM],.
Cc1cccc(CNc2ncncc2-c2ccccc2CN(C)C)c1,.,.,.,.,25%[0.501 µM],.
